# Experimental data taken from PubChem BioAssay AID434959 (Broad Institute, 2010).
# Screen size: about 30,000 compounds; about 110 (0.37%) were called active. Shown is part of a subset that was picked to be rich in actives. A number with no mark means an inactive call.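 How the source made its calls: active means delta delta Cp rounded down to an integer at or above 3, about 3 SD of DMSO wells; inactive means the rest.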
# Experiment: YB-1 transcript reduction by qRT-PCR – cell-based, fluorescence, primary screen (AID 434959);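 further: higher means less YB-1 transcript or more CDIP transcript relative to DMSO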
# Settings: U2OS, qRT-PCR YB-1 vs CDIP delta delta Cp, 16 h; hits give high values; zero = DMSO, each unit about twofold
row,Compound,delta Cp (YB-1 minus CDIP)
1,O=C(O)CCCCCCC(=O)NN=C1CCCCCC1,-0.0992
2,C[C@@H]1CN([C@H](C)CO)C(=O)CCCn2cc(nn2)CO[C@H]1CN(C)S(=O)(=O)c1ccc(Oc2ccccc2)nc1,-0.176
3,COC(=O)C1=C(N)Oc2cc(C)oc(=O)c2C1c1cccnc1 (centres undefined),-0.311
4,CC(C)NC(=O)N(C)C[C@H]1Oc2ccc(NC(=O)CCCCCC(=O)Nc3ccccc3N)cc2CC(=O)N([C@@H](C)CO)C[C@H]1C,0.0201
5,C[C@H]1CN([C@@H](C)CO)C(=O)Cc2cc(NC(=O)CCCN(C)C)ccc2O[C@@H]1CN(C)Cc1ccc(-c2ccccc2)cc1,-1.08
6,Cc1cc(C(=O)Nc2cccc3c2O[C@@H](CN(C)C(=O)Nc2ccc4c(c2)OCO4)[C@H](C)CN([C@@H](C)CO)C3=O)n(C)n1,-0.0832
7,Cc1ccc(S(=O)(=O)N(C)C[C@@H]2OCCCC[C@@H](C)Oc3ccc(NS(=O)(=O)c4ccccc4)cc3C(=O)N([C@H](C)CO)C[C@@H]2C)cc1,-0.0955
8,Cc1noc(C)c1NC(=O)Nc1ccc2c(c1)CC(=O)N([C@H](C)CO)C[C@@H](C)[C@@H](CN(C)Cc1ccncc1)O2,-0.309
9,NCCCC[C@@H]1NC(=O)[C@@H]2C[C@H](C(=O)NCc3ccc(F)cc3)[C@H](c3ccc(O)cc3)N2C1=O,0.142
10,Nn1c(C(=O)N2CCCC2)nc2ccccc2c1=O,0.192
11,Cc1ncc(CO)c(/C=N/NC(=O)c2ccc(C(=O)NO)cc2)c1O,0.181
12,C[C@@H]1CN([C@H](C)CO)C(=O)c2cc(NC(=O)Nc3ccc4c(c3)OCO4)ccc2O[C@H]1CN(C)Cc1ccc(-c2ccccc2)cc1,0.369
13,COc1ccc(CN(C)C[C@H]2Oc3ccc(NC(=O)Cn4cnnn4)cc3CC(=O)N([C@@H](C)CO)C[C@@H]2C)cc1,-0.171
14,C[C@H]1CN([C@@H](C)CO)C(=O)Cc2cc(NS(=O)(=O)c3cccs3)ccc2O[C@H]1CN(C)Cc1ccncc1,0.635
15,C[C@H](CO)N1C[C@H](C)[C@@H](CN(C)S(=O)(=O)c2ccccc2)Oc2c(NS(=O)(=O)c3cn(C)cn3)cccc2C1=O,0.133
16,COc1ccc(CN(C)C[C@@H]2Oc3ccc(NS(=O)(=O)c4cn(C)cn4)cc3C(=O)N([C@@H](C)CO)C[C@@H]2C)cc1,-0.246
17,O=C(CCCCCCC(=O)Nc1ccccc1O)N/N=C/c1ccc2c(c1)Cc1ccccc1-2,0.456
18,C[C@H]1CN([C@@H](C)CO)C(=O)c2cc(NC(=O)C3CCCCC3)ccc2O[C@H]1CN(C)S(=O)(=O)c1cn(C)cn1,-0.0642
19,CCOC(=O)c1cnn2c(C(F)(F)F)cc(C)nc12,-0.121
20,O=C(O)CCCCCC(=O)N/N=C/c1ccco1,0.15
21,COc1ccc2c(c1)C(=O)CC(c1ccccc1)O2 (centres undefined),-0.382
22,COc1ccc(S(=O)(=O)Nc2ccc3c(c2)CC(=O)N([C@H](C)CO)C[C@H](C)[C@H](CN(C)C(=O)Nc2ccccc2)O3)cc1,0.185

row,Compound,delta Cp (YB-1 minus CDIP)
1,COc1cc(O[C@@H]2O[C@H](CO[C@H]3OC[C@](O)(COC(=O)c4ccc(O)c(OC)c4)[C@H]3O)[C@@H](O)[C@H](O)[C@H]2O)ccc1O,0.323
2,C[C@H]1CN([C@@H](C)CO)C(=O)c2cccc(NC(=O)NC3CCCCC3)c2O[C@H]1CN(C)CC1CCCCC1,-0.236
3,C[C@@H]1CN([C@H](C)CO)C(=O)Cc2cc(NS(=O)(=O)c3cccs3)ccc2O[C@H]1CN(C)C(=O)Nc1ccc2c(c1)OCO2,0.417
4,C[C@H]1CN([C@@H](C)CO)C(=O)c2cccc(NC(=O)Nc3ccccc3)c2O[C@H]1CN(C)C(=O)Nc1cccc2ccccc12,0.0743
5,COc1ccc(C#Cc2ccc3c(c2)[C@]2(C(=O)N3)[C@H](c3ccccc3OCCO)N3[C@H](c4ccccc4)[C@H](c4ccccc4)OC(=O)[C@H]3[C@@H]2C(=O)N2CCCCCCC2)cc1,0.00142
6,C[C@@H]1CN([C@@H](C)CO)C(=O)CCCn2nncc2CO[C@@H]1CN(C)Cc1ccccc1,0.131
7,C[C@H]1CN([C@@H](C)CO)C(=O)c2cc(NS(=O)(=O)c3cccs3)ccc2O[C@@H]1CN(C)C(=O)Nc1cccc2ccccc12,-0.308
8,C[C@@H]1CN([C@@H](C)CO)C(=O)Cc2cc(NC(=O)Nc3ccccc3)ccc2O[C@@H]1CN(C)S(=O)(=O)c1ccc(F)cc1,-0.00869
9,COc1cc(CCC(=O)O)oc(=O)c1,0.941
10,COc1ccc(S(=O)(=O)Nc2cccc3c2O[C@@H](CN(C)C(=O)Nc2ccccc2)[C@@H](C)CN([C@@H](C)CO)C3=O)cc1,-0.0223
11,C[C@H]1CN([C@@H](C)CO)C(=O)c2cc(NC(=O)Cc3cn(C)c4ccccc34)ccc2O[C@H]1CN(C)CC1CCCCC1,-0.873
12,C[C@H]1CN([C@@H](C)CO)C(=O)Cc2cc(NC(=O)C3CC3)ccc2O[C@H]1CN(C)S(=O)(=O)c1ccc(Cl)cc1,0.415
13,Cc1ccc(S(=O)(=O)Nc2ccc3c(c2)C(=O)N([C@@H](C)CO)C[C@@H](C)[C@H](CN(C)CC2CC2)O3)cc1,-0.0524
14,CNC[C@H]1Oc2ccc(NS(=O)(=O)c3ccc(F)cc3)cc2C(=O)N([C@@H](C)CO)C[C@@H]1C,-0.0588
15,O=C(O)CCC(=O)N(Cc1ccccc1)Cc1cn(-c2ccccc2)nc1-c1cccnc1,-0.539
16,C[C@H](CO)N1C[C@H](C)[C@H](CN(C)C(=O)Nc2ccccc2)Oc2ccc(NC(=O)CCN3CCOCC3)cc2CC1=O,-0.228
17,Cc1onc(-c2c(Cl)cccc2Cl)c1C(=O)N=S(C)(C)=O,-0.447
18,CN1C(=O)C(Cc2ccccc2)(Cc2ccccc2)c2ccccc21,-0.307
19,C[C@@H]1CN([C@@H](C)CO)C(=O)CCCn2cc(nn2)CO[C@H]1CN(C)Cc1cccc2c1OCCCO2,-0.151
20,C=CCN1C(=O)[C@]2(O[C@H](CCn3cc(CCO)nn3)[C@@H]([Si](C)(C)c3ccc(OC)cc3)[C@@H]2C)c2cc(N3CCOC3=O)ccc21,-0.00312
21,COc1cc(/C(C)=C/C(C)=C\C(=O)O)oc(=O)c1C,-0.492
22,COc1cc([C@H](Cc2ccccc2)NC(C)=O)oc(=O)c1,7.24 (active)

row,Compound,delta Cp (YB-1 minus CDIP)
1,C[C@H](CO)N1C[C@H](C)[C@H](CN(C)CC2CCCCC2)Oc2ccc(NC(=O)CCN3CCOCC3)cc2CC1=O,0.315
2,O=C(O)CCCCCCC(=O)N/N=C/c1cccs1,-0.0775
3,CC1(C)CC(=O)c2ccc(O)cc2O1,1.96
4,COC(=O)[C@]1(Cc2ccccc2CN=[N+]=[N-])N=C(c2ccc(OCCCO)cc2)O[C@@H]1c1ccccc1CN=[N+]=[N-],0.139
5,C[C@@H]1CN([C@H](C)CO)C(=O)c2cc(NC(=O)CCCN(C)C)ccc2O[C@H]1CN(C)S(=O)(=O)c1ccc(Cl)cc1,-0.394
6,Cc1noc(C)c1NC(=O)Nc1ccc2c(c1)C(=O)N([C@@H](C)CO)C[C@@H](C)[C@H](CN(C)C(=O)NC(C)C)O2,-0.101
7,COc1ccc2nc3c(nc2c1)C(=O)c1ccccc1C3=O,0.188
8,COc1ccc(NC(=O)N(C)C[C@@H]2Oc3c(NC(=O)c4ccc(-c5nccs5)cc4)cccc3C(=O)N([C@H](C)CO)C[C@@H]2C)cc1,-0.282
9,O=C(N/N=C/c1ccc([N+](=O)[O-])s1)c1ccccc1O,0.165
10,COc1ccc(OC)c(CCCc2cc(OC)ccc2OC)c1,10.3 (active)
11,Cc1noc(C)c1S(=O)(=O)Nc1ccc2c(c1)C(=O)N([C@@H](C)CO)C[C@H](C)[C@H](CN(C)C(=O)Nc1ccc(C(F)(F)F)cc1)O2,-0.372
12,COc1ccc(NC(=O)N(C)C[C@H]2Oc3ccc(NS(=O)(=O)c4ccc(F)cc4)cc3C(=O)N([C@@H](C)CO)C[C@@H]2C)cc1,0.491
13,C[C@H]1CN([C@@H](C)CO)C(=O)Cc2cc(NS(C)(=O)=O)ccc2O[C@@H]1CN(C)S(=O)(=O)c1ccc(Cl)cc1,0.259
14,C[C@@H]1CCCCO[C@@H](CN(C)S(=O)(=O)c2cccs2)[C@@H](C)CN([C@H](C)CO)C(=O)c2cc(NC(=O)Nc3ccc(F)cc3)ccc2O1,-0.356
15,C[C@H](CO)N1C[C@H](C)[C@H](CN(C)S(C)(=O)=O)Oc2ncc(C#CCN(C)C)cc2C1=O,0.217
16,CC(C)NC(=O)Nc1ccc2c(c1)CC(=O)N([C@H](C)CO)C[C@@H](C)[C@H](CN(C)S(=O)(=O)c1ccccc1)O2,0.113
17,Cc1ccc(C(=O)c2coc3ccc(O)c(CN(C)C)c23)cc1,0.308
18,O=C(N/N=C/c1cc(F)ccc1O)c1ccccc1O,0.293
19,COC(=O)C1=C(C)NC2=C(C(=O)CC(C)(C)C2)C1c1ccncc1 (centres undefined),-0.233
20,O=C(O)CCCCCC(=O)N/N=C/c1ccncc1Br,-0.0121
